# HCV inh – qHTS Assay for Inhibitors of Hepatitis C Virus (HCV) | Huh7.5.1 HCVcc-Cre infection, luciferase reporter, 44 h | Potency, µM (doses to about 41.8 µM), actives largely listed as inhibitors | actives 3.4% (n = 340,000) | AID 651820, 2012; active = well fitted inhibition curve with a large enough effect; inconclusive = small, poorly fitted or top-dose-only effect, or another doubt; inactive = no such curve, though single readings can be large or run the other way
#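 Infectious HCVcc-Cre (~0.5 moi) was added to cells just after compound, with cells seeded 4 h earlier at 1,000 per well. Luciferase activity after 44 h culture reported infection; substrate was incubated 15 min at room temperature before reading.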
# FMDV antiviral – High Throughput Screening for Foot and Mouth Disease Virus Antivirals. FMDV antiviral cell-based qHTS. Potency, µM (highest dose often 57.9 µM), hits mostly inhibitors. actives 1.2% (n = 410,000). AID 1159524, 2015; calls by dose curve; tested in HEK293T cells; note: read-out not given here; nearly all actives have a fitted effect of over 45% in size
# Marburg entry inh – qHTS for inhibitors of binding or entry into cells for Marburg Virus. actives 1.8% (n = 300,000). Marburg virus pseudotyped entry inhibition, cell reporter. Potency, µM (titrated, usually from 37.8 µM), usual class: inhibitors. AID 540276, 2011; calls by dose curve; tested in HEK293 cells
# LASV entry inh – qHTS for Inhibitors of binding or entry into cells for Lassa Virus | Lassa virus pseudotype entry inhibition, cell reporter | Potency, µM (doses to about 37.9 µM), most hits filed as inhibitors | actives 1.2% (n = 300,000); calls by dose curve; tested in HEK293 cells; note: nearly all actives have a fitted effect of over 50% in size
# HCMV antiviral – qHTS Assay for inhibitors of the human cytomegalovirus (HCMV). HFF cells, HCMV-luciferase reporter, 72 h; hits give low values. activity change, negative = inhibition, % at 57.5 µM. actives 4.5% (n = 410,000); in the data active = activity change below about -60%; inconclusive = no clear call, values can overlap the other calls; inactive = above about -39%
#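 Two compound doses tested in HFFs infected with HCMV-luciferase, MOI 1 PFU/cell, 72 h at 37C. Lysate luminescence read with OneGlo; data normalized against buffer-only and 10uM Salinomycin inhibitor controls.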
# Hits are given with their value; i = inactive; ? = inconclusive; nt = no result given; ! = a repeat was not active. Shown are actives, neighbours in structure and some others; about 7.9% of the full set was active somewhere.
SMILES,HCV inh,FMDV antiviral,Marburg entry inh,LASV entry inh,HCMV antiviral
Cc1ccc(C)c(C(=O)N(Cc2nc(-c3ccc(Cl)cc3)no2)C(C)C)c1,10µM,?,nt,nt,i
Cc1sc(NC(=O)CN2CCOCC2)nc1-c1ccc2c(c1)CCN2S(=O)(=O)c1ccccc1,?,nt,13µM,?,-95.8
CC(C)CCn1cnc2c(sc3nc4c(cc32)CSC(C)(C)C4)c1=O,i,i,i,i,-74.4
O=C(NC1CCCc2ccccc21)c1c(F)cccc1Cl (stereo not drawn),i,i,i,i,-67
CCOc1ccc(-c2cc(C(=O)N3CCN(c4ccccn4)CC3)c3ccccc3n2)cc1,7.08µM!,i,?,?,i
CCN(CC)CCCNC(=O)c1ccc(OCC(=O)Nc2ccccc2C(F)(F)F)c(OC)c1,?,i,11.2µM,?,i
O=C1NC(=O)N(c2ccccc2)C(=O)/C1=C/c1ccc(Sc2ccccc2)o1,i,?,?,i,nt
COC(=O)c1c(OCc2ccccn2)cc(=O)n2c1CCN(C(=O)c1n[nH]c3c1CCCC3)CC2,nt,i,nt,nt,nt
COc1cc(OC)cc(C2=Cc3ccc(OC)cc3C(CC(C)=O)N2c2ccc(-c3cccs3)cc2)c1 (stereo not drawn),nt,i,nt,nt,-83
Cc1cccc2c1NC(=O)/C2=C\C(=O)c1cccs1,i,?,?,?,i
N#C/C(=C(/O)c1cccc(F)c1)c1nc2ccccc2s1,i,i,nt,nt,-69.7
COC(=O)c1cc(-c2ccc(NC(C)=O)cc2)nc2ccccc12,?,i,?,?,-68.1
O=S(=O)(Nc1ccc(N=Nc2ccc(O)c3ccccc23)cc1)c1ccccc1,?,i,?,?,i
O=S(=O)(c1ccc(F)cc1)N1CCN(CC2CC3C=CC2C3)CC1 (stereo not drawn),i,?,i,i,i
Cc1ccc(Cl)cc1N1CCN(C(=O)c2cn(C)c3ccc(S(=O)(=O)N4CCCCC4)cc3c2=O)CC1,nt,i,i,i,i
COCCCNCCCOc1ccc(Cl)cc1C(C)(C)C,7.08µM,?,?,?,i
Cc1c(C(=O)NCc2ccccc2)oc2ccc(S(=O)(=O)N3CCC4(CC3)OCCO4)cc12,?,?,?,?,i
COc1ccc(NC(=O)CN(C)S(=O)(=O)c2ccc3nc(C)sc3c2)cc1,nt,i,nt,i,i
COCc1c(C(=O)NC2CCCC2)cnn1-c1nccc(-c2ccco2)n1,nt,i,nt,nt,nt
O=C(Nc1ccc(Cl)c(Cl)c1)OCc1cnc(Cl)s1,11µM,i,i,i,i
CCC(=NCCc1c(C)[nH]c2ccc(C)cc12)C1=C(O)CC(c2ccccc2)CC1=O (stereo not drawn),?,i,?,?,-76.7
CCCCCn1cc2c(c1-c1ccc(Br)cc1)c(=O)n(C)c(=O)n2C,nt,i,i,i,i
O=C(CCn1cccn1)N1CCCC(N2CCN(c3cccc(C(F)(F)F)c3)CC2)C1 (stereo not drawn),i,i,i,?,-62
Cc1ccc(NC(=O)CC2Nc3cc(C)c(C)cc3NC2=O)c(C)c1 (stereo not drawn),nt,i,i,i,i
CNC(=O)c1ccsc1NC(=O)c1ccc(S(=O)(=O)N2CCCc3ccccc32)cc1,10µM,?,?,16.4µM,-62.2
SMILES,HCV inh,FMDV antiviral,Marburg entry inh,LASV entry inh,HCMV antiviral
COc1ccc(NS(=O)(=O)c2ccc(OC)c(N(C)S(=O)(=O)c3ccc(Cl)cc3)c2)cc1,?,nt,?,?,-90.1
COc1ccc(N(Cc2nc3cc(C)c(C)cc3[nH]2)Cc2nc3cc(C)c(C)cc3[nH]2)cc1,nt,nt,nt,nt,i
CC(C)COP(=O)(OCC(C)C)C(O)c1ccc(F)cc1 (stereo not drawn),i,i,i,i,-100
CCCCCCN1C[C@@H](n2cc(C3CC3)nn2)[C@H](O)C[C@H]1c1ccccc1,nt,nt,nt,i,nt
CCC1(C)Cc2c(sc3nc(SC)n(-c4ccc(C)cc4)c(=O)c23)CO1 (stereo not drawn),nt,i,i,i,i
CC(=O)c1cccc(NC(=O)c2ccc(N(Cc3ccc(C)cc3)S(C)(=O)=O)cc2)c1,13µM,?,?,?,i
CC(C)C(=O)Nc1nnc(SCC(=O)NCc2cccs2)s1,i,i,?,i,-92
CN(Cc1ccccc1)C(=O)Cn1c(=O)oc2cc(S(=O)(=O)NCc3ccccc3)ccc21,14.1µM,i,i,nt,-71.0
CC(C)N(CC(=O)Nc1ccc(Cl)cc1C(F)(F)F)C(=O)CCl,3.98µM,15.8µM,10µM,?,-98.8
COCCNCCCOc1ccc(Cl)cc1Br,i,i,nt,nt,i
